Experimental findings from PubChem BioAssay (NCI) are described below.

Test in all cases: NCI-60 one-dose screen, 48 h (100 = growth as untreated, 0 = no growth, -100 = all killed)
What all share (conditions): 10 µM unless noted

For assay [1], the system named is NCI-H23 lung.
Assay [2] concerns NCI-H226 lung.
Assay [3] concerns NCI-H322M lung.
For assay [4], the system named is HOP-62 NSCLC.
Assay [5] concerns NCI-H460 lung.
The subject of assay [6] is HOP-92 NSCLC.
Assay [7] concerns NCI-H522 lung.
Assay [8] relates to A549/ATCC NSCLC.
For assay [9], the system named is 786-0 renal.
Assay [10] deals with COLO 205 colon.
Assay [11] relates to DU-145 prostate.
For assay [12], the system named is K-562 leukemia.
Assay [13] relates to MALME-3M melanoma.
The test system of assay [14] is MDA-MB-231 breast.
The test system of assay [15] is RXF 393 renal.
Assay [16] has as its system SF-268 CNS.
The test system of assay [17] is SF-295 CNS.
Assay [18] deals with SF-539 CNS.
Assay [19] relates to UACC-257 melanoma.
Assay [20] has as its system M14 melanoma.

Compounds without any hit were thinned out: in the full panel of roughly 83,000, 20% have a hit.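 48-hour exposure, single concentration, 96-well plates; percent growth endpoint where 0 means no net growth. Active: below 10.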 A number with no mark means an inactive call. Activity calls are given as the source filed them.

For `c1cc(OCCN2CCCCCC2)ccc1CNc1ccc2nc(CCC3CCCCC3)[nH]c2c1`, the growth was 82.6% in assay [1]; 60.8% in assay [2]; 81.7% in [3]; 60.5% in assay [4]; 68.3% in [5]; 23.3% in [6]. The growth in [7] is 68.5%; in [8], 70.8%; in assay [9], 54.2%; in [10], -48% (active); in assay [11], 69.8%; in assay [12], 3.02% (active). The growth was -72.6% (active) in [13]; 25.5% in assay [14]; 56.2% in [15]; 69.9% in assay [16]; 79.1% in assay [17]; 72.8% in assay [18]. Moreover, the growth in assay [19] was 31.8%; in assay [20], -69.9% (active).

Consider `CSc1nc(-c2ccco2)c(C#N)c(=O)n1C`, for which the growth is 66.1% in [1]; 101% in assay [2]; 89.6% in [3]; 89.5% in assay [4]; 105% in assay [5]; 91.6% in [6]. Further, the growth was 100% in assay [7]; 100% in assay [8]; 104% in assay [9]; 97.2% in [10]; 106% in assay [11]; 101% in assay [12]. For the same compound, the growth is 88.8% in [13]; 107% in assay [14]; 112% in assay [15]; 106% in assay [16]; 97.9% in assay [17]; 89.7% in [18]. Further, the growth was 96.9% in assay [19] and 108% in [20].

As for `CC(C)c1ccc2c(c1)CC[C@H]1[C@](C)(C(=O)OCC#CCN3CCCC3)CCC[C@]21C`, the growth in assay [1] was 61.3%; in assay [2] it was 81.8%; in assay [3], 93.8%; in assay [4], 94.1%; in assay [5], 96.9%; in assay [6], 65.2%. Besides, the growth was 85.8% in assay [7]; 75% in assay [8]; 84.1% in [9]; 44.7% in [10]; 89.3% in [11]; 39.8% in assay [12]. Further, the growth in assay [13] was 70.8%; in assay [14], 100%; in assay [15], 74%; in assay [16], 89.1%; in assay [17], 97.5%; in assay [18], 77.8%. The growth in assay [19] and in assay [20] was 82.4% in each case.

For the compound `CN(C)c1ccc(/C=N\NC(=O)c2ccc3nc(-c4ccc(Cl)cc4)[nH]c3c2)cc1`, the growth in [1] is 61.4%; in assay [2], 93.1%; in [3], 77.6%; in [4], 60.5%; in assay [5] it was 36.2%; in [6] it was 84.6%. In addition, the growth in [7] was 96.1%; in assay [8], 17.8%; in [9], 12.2%; in assay [10] it was 41.3%; in assay [11] it was 85.4%; in [12] it was 38.8%. The growth in [13] was 11.8%; in [14], 63.9%; in assay [15] it was 77.4%; in assay [16], 78.2%; in assay [17], 31.3%; in assay [18] it was 88%. For the same compound, the growth was 100% in assay [19] and 60.3% in [20].

For the compound `Cc1nc(N/N=C/c2cn(-c3ccccc3)nc2-c2cc3ccccc3oc2=O)sc1N=Nc1ccccc1`, the growth in assay [1] was 93.7%; in assay [2] it was 95.4%; in [3], 104%; in [4] it was 66%; in [5], 99.7%; in [6], 97.1%. Moreover, the growth in assay [7] is 66.2%; in assay [8], 96.6%; in [9] it was 97.3%; in [10], 105%; in assay [11], 105%; in [12], 34%. Further, the growth is 89.6% in assay [13]; 87.7% in [14]; 94.6% in assay [15]; 94.9% in [16]; 81.6% in [17]; 87.7% in [18]. For the same compound, the results for the growth in assay [19] and in assay [20] were 94.5% and 70.7%, respectively.

Take `O=C(c1c[nH]c2ccccc12)c1n[nH]c(=S)n1-c1ccc([N+](=O)[O-])cc1`: the growth in [1] is 91.8%; in assay [2] it was 77.8%; in [3], 94.7%; in assay [4], 87.4%; in assay [5], 95.7%; in assay [6], 80.3%. The growth was 84.7% in assay [7]; 81% in [8]; 115% in assay [9]; 96.8% in [10]; 109% in assay [11]; 83.3% in assay [12]. The growth in assay [13] is 106%; in [14], 91.3%; in assay [15] it was 102%; in [16], 95.4%; in [17] it was 104%; in assay [18], 94.1%. For the same compound, the values for the growth in assay [19] and in assay [20] were 99% and 95.9%, respectively.

Consider `N#CSc1c[nH]c2ccc(/C=C/C(=O)/C=C(O)/C=C/c3ccc4[nH]cc(SC#N)c4c3)cc12`, for which the growth was 25.3% in assay [1]; 31.6% in assay [2]; 96.9% in [3]; 28.1% in assay [4]; 12.5% in [5]; -21.3% (active) in [6]. In addition, the growth in assay [7] was -63.9% (active); in assay [8] it was 12.4%; in assay [9], 13.9%; in assay [10], -39.7% (active); in assay [11], 29%; in assay [12], -15.2% (active). For the same compound, the growth in [13] is 20.7%; in [14] it was 22.8%; in assay [15], 9.89% (active); in assay [16] it was 35.5%; in assay [17], 57.3%; in assay [18], 13.5%. The growth was 25.9% in [19] and -5.11% (active) in [20].
